Assay outcomes (PubChem BioAssay)
Giardia FBPA inh – qHTS Assay for Inhibitors of Fructose-1,6-bisphosphate Aldolase from Giardia Lamblia; purified Giardia FBPA; Potency, µM (series often up to 59.6 µM), for inactives: at the highest dose activity, negative = inhibition, usual class: inhibitors; hit rate 0.71% among 290,000; A8B2U2; note: potency is the fitted concentration of half-maximal effect; % is set by controls: 0 for no effect and ±100 for the full control effect; nearly all actives have a fitted effect of over 55% in size
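40 nM FBPA preincubated 10 min at RT with compound (up to 57.5 uM final), then substrate plus GAPDH/TPI/NAD/arsenate coupling and diaphorase/resazurin added. Fluorescence read after 20 min at RT, 525/598 nm.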
Cycloheximide cs – Cycloheximide Counterscreen for Small Molecule Inhibitors of Shiga Toxin; hit rate 12% among 300,000; cell reporter, cycloheximide protein synthesis inhibition counterscreen; max response, %; AID 2314, 2010; in the data active = max response mostly above about 13%, no sharp cut-off; inactive = mostly below about 14%; note: read at 38.3 µM for the half of the compounds with a filed dose; 0% is about no effect
Shiga inhibitor – A qHTS for Small Molecule Inhibitors of Shiga Toxin; Vero cells, Shiga toxin protein synthesis inhibition reporter; inhibition, % at 38.7 µM; hit rate 9.2% among 290,000; AID 2315, 2010; in the data active = inhibition mostly above about 28%, no sharp cut-off; inactive = mostly below about 43%; note: 0% is about no effect
LmPK inhibitor – qHTS Assay for Inhibitors of Leishmania Mexicana Pyruvate Kinase (LmPK); Q27686; purified LmPK, Kinase-Glo ATP luminescence, 1 h; Potency, µM (titrated, usually from 57.5 µM), without a hit: at the highest dose activity change, negative = inhibition, actives largely listed as inhibitors; hit rate 0.37% among 290,000; AID 1721, 2009; note: potency is the fitted concentration of half-maximal effect; % is set by controls: 0 for no effect and ±100 for the full control effect
Target sequence (Q27686 whole entry, looked up): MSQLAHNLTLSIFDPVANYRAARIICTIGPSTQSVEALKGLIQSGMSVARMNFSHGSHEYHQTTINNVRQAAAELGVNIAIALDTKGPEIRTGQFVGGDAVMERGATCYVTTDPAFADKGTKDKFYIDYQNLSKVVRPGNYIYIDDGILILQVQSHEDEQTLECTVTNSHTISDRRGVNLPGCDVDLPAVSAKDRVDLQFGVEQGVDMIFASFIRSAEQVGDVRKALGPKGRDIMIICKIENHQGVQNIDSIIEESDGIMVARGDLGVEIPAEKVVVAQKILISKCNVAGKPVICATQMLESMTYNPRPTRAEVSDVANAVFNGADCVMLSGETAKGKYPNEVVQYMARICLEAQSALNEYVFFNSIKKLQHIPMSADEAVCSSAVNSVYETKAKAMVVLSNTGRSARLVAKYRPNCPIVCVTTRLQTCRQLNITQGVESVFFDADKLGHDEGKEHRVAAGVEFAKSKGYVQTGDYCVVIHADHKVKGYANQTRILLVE
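0.1 nM LmPK, 0.5 mM PEP, 0.1 mM ADP; 50 mM imidazole pH 7.2, 7 mM MgCl2, 50 mM KCl; 1 h RT. Kinase-Glo luminescence readout, normalized to no-enzyme (full inhibition) and uninhibited wells.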
NS1 inh – qHTS Assay for Inhibitors of Influenza NS1 Protein Function. Potency, µM (doses to about 46.1 µM), inactives show top-dose activity, positive = more growth. hit rate 0.4% among 270,000; calls by dose curve; note: potency is the fitted concentration of half-maximal effect; actives are rising curves; nearly all actives have a fitted effect of over 50% in size
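S. cerevisiae expressing influenza A NS1, grown in glucose, washed, then diluted 1:100 into pH 6.0 -URA galactose medium with 23 nl compound. Growth recovery read as OD600; NS1-free strain serves as control.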
Starred values were filed as active, the others as inactive; u = inconclusive; x = no result shown; + = active, no number; [ ] = remark or other dose. Shown are actives, neighbours in structure and some others; about 14% of the full set was active somewhere. Unless noted, calls come from the whole dose curve; as a rule, active = well fitted curve in the direction sought with a large enough effect; inconclusive = small, poorly fitted or top-dose-only effect, or another doubt; inactive = no such curve, though single readings can be large; an effect the other way counts as inactive or inconclusive.

SMILES	Giardia FBPA inh	Cycloheximide cs	Shiga inhibitor	LmPK inhibitor	NS1 inh
CN(CCC#N)c1ccc(/C=C(\C#N)c2ccccn2)cc1	-22%	48*	+	u	-10%
Cc1cc(C)n(-c2ccc(NN=C(C#N)C#N)cc2)n1	u	14	18	-24%	-72%
Cc1cc(N/N=C/c2ccc(O)cc2O)c2ccccc2n1	u	5	22	5%	-5%
CC1CCCC(C)N1C(=O)CSc1nnc(C2CCCCC2)o1 (stereo not drawn)	8%	46*	93*	-4%	-20%
O=[N+]([O-])c1ccc(-c2nnc(CNC3CCCC3)o2)cc1	-7%	13	20	-12%	x
CC1CCCCN1C(=O)CSc1nnc(-c2cccnc2)o1 (stereo not drawn)	3%	-2	15	-1%	5%
CCCC(NC(=O)CCc1c(C)c2cc3c(-c4ccccc4)coc3cc2oc1=O)C(=O)O (stereo not drawn)	9%	-1	-1	3%	12%
NC(N)=NC1=NC(=O)C(Cc2ccccc2)S1 (stereo not drawn)	-5%	19*	-2	-9%	0%
S=C(NCCc1ccccc1)N1CCN(C(c2ccccc2)c2ccccc2)CC1	4%	2	13	-1%	17%
O=C(/C=C/c1ccc(O)cc1)OC[C@H]1O[C@@H](Oc2c(-c3ccc(O)cc3)oc3cc(O)cc(O)c3c2=O)[C@H](O)[C@@H](O)[C@@H]1O	4%	-4	13	x	x
O=C(O)C(O)C(O)(Cc1ccc(O)cc1)C(=O)O (stereo not drawn)	-11%	x	x	x	x
CC1CCN(C(=O)C(C)NCc2ccc(F)cc2)CC1 (stereo not drawn)	u	2	-4	-3%	9%
COc1ccc(S(=O)(=O)Nc2ccc3c(c2)CCC3)cc1	-9%	-1	17	1%	x
Cc1c(C(=O)NCc2ccccn2)sc2nc(-c3ccc(F)cc3)cn12	-4%	1	9	-3%	-11%
Cc1cc(C)c(NC(=O)C2CSCCS2)c(C)c1 (stereo not drawn)	2%	20*	57*	-2%	0%
N#Cc1nc(-c2ccccc2Cl)oc1NCC1CCCO1 (stereo not drawn)	0%	16	91*	10%	-12%
COc1cc(/C=C2/SC(=S)N(Cc3ccccc3)C2=O)ccc1OCC(=O)O	-5%	0	x	5%	u
CCC1=Nc2ccccc2NC2=C1C(=O)CCC2	u	30*	77*	-2%	-4%
C/C(=N\NC(=O)c1ccccc1)c1ccccc1Br	-5%	58*	67*	-4%	-1%
CCC(=O)NC(c1ccc(C)cc1)c1cc([N+](=O)[O-])c2cccnc2c1O (stereo not drawn)	u	1	-6	-1%	15%
C/C(=N\NC(N)=O)c1ccccc1Cl	5%	-2	2	-1%	-2%
COc1ccc(NC(=O)CCSc2ccc3ccccc3n2)cc1	-1%	1	-10	1%	-1%
Cc1cccc(NCCC(=O)c2ccc(Br)cc2)c1	5%	24*	42	-4%	-18%
CCC(=O)Nc1cccc(NC(=O)c2ccc3c(c2)OCCO3)c1	-11%	50*	56*	-17%	2%
Cc1[nH]nc(Nc2ccc(Br)cc2)c1[N+](=O)[O-]	-5%	56*	112*	-1%	-34%
SMILES	Giardia FBPA inh	Cycloheximide cs	Shiga inhibitor	LmPK inhibitor	NS1 inh
COc1ccccc1NC(=O)c1sc2nc(C)c(C(=O)Nc3ccc(C)cc3C)c(-c3ccco3)c2c1N	x	1	14	x	x
CC(C)(C)OC(=O)N[C@@H](Cc1ccccc1)c1nnc(S(=O)(=O)Cc2cccc(F)c2)o1	-4%	21*	33	4%	-165%
COC(=O)c1ccc(OCC(=O)NC2CCCCCC2)cc1	x	25	39*	-7%	-26%
CC1=C(C)CC(C(=O)NCc2ccccc2F)C(C(=O)O)C1 (stereo not drawn)	9%	-1	-3	2%	27%
CCOc1ccc(NC2=C(OC)C(=O)c3ccccc3C2=O)cc1	u	20*	61*	-16%	-10%
CC1=C/C(=N\OC(=O)/C=C/c2ccccc2)C(C)=CC1=O	-19%	-4	-7	-2%	u
O=C(c1csnn1)N1CCC2(CCN(Cc3cc(C(F)(F)F)cc(C(F)(F)F)c3)CC2)CC1	-7%	x	x	x	x
COc1cccc(NC(=O)c2sc3nc(N4CCOCC4)c4c(c3c2N)CCCC4)c1	x	25*	30*	-16%	28%
O=C(NCc1cccc(Cl)c1)C1CCN(S(=O)(=O)c2ccc(F)cc2)CC1	x	-1	3	1%	-6%
O=C(NC1C(=O)NNC1c1ccccc1)c1ccc(F)cc1 (stereo not drawn)	-8%	29*	88*	-1%	-2%
O=C(CSc1ncn[nH]1)NCc1ccccc1Cl	-8%	11	5	-1%	-16%
N#CCCN1CCCc2cc(N=Nc3ccc(C(F)(F)F)cc3)ccc21	2%	43*	61*	-1%	13%
O=C(CNc1ccccc1)N/N=C/c1ccc([N+](=O)[O-])o1	-5%	1	19	1%	-4%
COC(=O)c1ccc(NC(=S)NCCc2ccccc2)cc1	3%	-1	-3	5%	16%
CCOC(=O)N1CCN(C(=O)c2cc3c(s2)-c2ccccc2OC3)CC1	-1%	8	14	5%	-21%
NC(=O)c1ccsc1NC(=O)COC(=O)C1CC2CCCC(C1)C2=O (stereo not drawn)	7%	14*	5	1%	3%
Cc1cc(Br)ccc1NC(=O)C1CCN(C(=O)c2ccco2)CC1	-8%	-4	3	3%	2%
COc1ccc(C(=O)NC(=S)NNC(=O)c2c(-c3ccccc3)noc2C)cc1OC	27%	-2	-3	4%	-2%
Cc1cccc(-c2noc(CCC(=O)NCCc3ccccc3)n2)c1	7%	3	26	0%	-11%
O=C(Cc1ccccc1)Nc1ccc(F)cc1	1%	2	-4	1%	-3%
CN(C)c1ccc(/C=N/OC(=O)Nc2ccccc2)cc1	-13%	37*	52*	0%	-11%
CCn1cc(/C=N/NC(=O)c2ccc3c(c2)OCO3)c(C)n1	-2%	16*	48	-6%	-1%
CCOC(=O)c1c(OCC)[nH]c2c1cc(O)c1ccccc12	20µM*	-2	-21	u	-11%
CCc1nnc(NC(=O)Nc2ccc(OC)cc2)s1	-1%	24*	25	-8%	-5%
CCc1ccccc1NC(=O)CSc1nc(C)c(C)o1	x	1	9	-8%	-25%
N=C1C(c2nc3ccccc3[nH]2)=C(O)CN1c1ccc(F)cc1	13%	38*	28	4%	-10%
Cc1ccc(-n2nnc3c(=O)n(CC(=O)OCc4ccccc4)cnc32)cc1	-3%	-3	-2	3%	3%
O=C(Cn1ncc2c([nH]c3ccccc32)c1=O)N1CCOCC1	-5%	0	6	1%	-2%
C(=N\NCc1ccccc1)/c1ccc2nccnc2c1	-2%	37*	64*	-16%	3%
